# The full list was thinned out, with hits kept by preference.
# Methyltransferases = Primary Screen for Target Class Profiling of Small Molecule Inhibitors of Methyltransferases; 25,000 tested, 3.9% active; calls only at 40 µM; purified enzyme, MTase-Glo SAH luminescence; active compounds read low; call rule not given here
#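 Each enzyme was reacted with SAM and its substrate, with compounds tested once at 40 uM; SAH formed was read by MTase-Glo luminescence.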
# Active calls of the source: *; i = inactive; + = active, no number. On the % scale 0 is the no-effect control and ±100 the full control effect.
SMILES,Methyltransferases
O=C1CC(C(=O)Nc2cccc(Cl)c2)n2ncnc2N1 (stereo not drawn),i
C[C@@H]1O[C@@H](O[C@H]2[C@H](OC(=O)[C@]34CCC(C)(C)C[C@H]3C3=CCC5[C@@]6(C)C[C@H](O)[C@H](O[C@@H]7O[C@H](CO)[C@@H](O)[C@H](O)[C@H]7O)[C@@](C)(CO)C6[C@H](O)C[C@@]5(C)[C@]3(C)CC4)OC[C@H](O)[C@@H]2O)[C@H](O)[C@H](O)[C@H]1O[C@@H]1OC[C@@H](O)[C@H](O[C@@H]2OC[C@](O)(CO)[C@H]2O)[C@H]1O (stereo partly drawn),i
CC(CCC1C(C(=O)O)=CC(=O)CC1(C)C)O[C@@H]1O[C@H](CO)[C@@H](O)[C@H](O)[C@H]1O (stereo partly drawn),+
CC(C)=CCC/C(C)=C/CO[C@@H]1O[C@H](CO)[C@@H](OC(=O)/C=C/c2ccc(O)cc2)[C@H](O[C@@H]2O[C@@H](C)[C@H](O)[C@@H](O)[C@H]2O)[C@H]1O,i
O=C(CN1C(=O)CNC1=O)N[C@H](c1ccc2c(c1)CCO2)C1CC(O)C1 (stereo partly drawn),i
CN(Cc1ccccc1)Cc1cc(CC2(NC3CCCCC3)COC2)no1,i
COc1ccc(NC(=O)N2CCc3c2ccc2ccccc32)cc1N1CCN(C)CC1,i
COc1cccc([C@H]2Nc3ccc(S(=O)(=O)Nc4ccc(C)c(C)c4)cc3[C@H]3C=CC[C@H]32)c1OC,i
CCCn1c(C)cnc1CC1CCCN(S(=O)(=O)c2cc(OC)ccc2OC)C1 (stereo not drawn),i
COc1ccc2c(c1)CC(NS(=O)(=O)c1ccc(C)cc1)CO2 (stereo not drawn),i
COc1ccc2cc3n(c2c1)CC(C)(C(=O)NC1CCCCC1)N(CCCN1CCOCC1)C3=O (stereo not drawn),i
CN(C(=O)Cn1nc2n(C)c(=O)c3ccc(C(=O)NC4CCCC4)cc3n2c1=O)c1ccccc1,i
COc1cc(C(O)C(CO)Oc2ccc(CCCO[C@@H]3O[C@@H](C)[C@H](O)[C@@H](O)[C@H]3O)cc2OC)ccc1O (stereo partly drawn),+
CC(C)CCNC(=O)C1(C)Cn2nc(C(=O)NCCc3ccccc3)cc2C(=O)N1C (stereo not drawn),i
CN(CC1CCCCO1)C(=O)c1coc(COc2ccc3c(c2)OCO3)n1 (stereo not drawn),i
COc1ccc(NC(=O)/C=C/c2ccc(Cl)cc2)cc1,+
CC(C)NC(=O)N1CC[C@H](N=C2Nc3cc(F)ccc3N(CC(F)F)c3ccc(Cl)cc32)C1,i
CCOc1ccc(-n2c(C(C)N(Cc3cccnc3)C(=O)Cc3ccc(F)c(C(F)(F)F)c3)nc3ncccc3c2=O)cc1 (stereo not drawn),i
O=C(CCc1ccccc1)N1CCC(O)(Cn2cnc3cc(Cl)ccc3c2=O)CC1,i
Cc1ccc(N2C(=O)c3cc(-c4cccs4)nn3CC2(C)C(=O)NC2CCCCCC2)cc1 (stereo not drawn),i
O=C(O)c1ccccc1Nc1cccc(OCc2ccc3ccccc3n2)c1,i
Cc1nn2c(SCC(=O)Nc3cccc(F)c3)nnc2[nH]c1=O,i
COc1cccc(CN2C(=O)c3cc4occc4n3CC2(C)C(=O)NC2CCCCC2)c1 (stereo not drawn),i
COCC(=O)N[C@H]1CCN(C(=O)COC)[C@H](C(=O)N[C@H](Cc2c[nH]c3ccccc23)C(N)=O)C1,i
C=CCn1c(=O)c2ccc(C(=O)NC(C)CC)cc2n2c(=O)n(CC(=O)Nc3ccc(C)cc3)nc12 (stereo not drawn),i
SMILES,Methyltransferases
Cc1[nH]nc(C(F)(F)F)c1Cc1sc2c(c1C(=O)N1C[C@](C)(O)CO1)c(=O)n(C)c(=O)n2C(C)C,i
CC(C)CCNC(=O)C1(C)Cn2c(cc3ccccc32)C(=O)N1CCc1ccccc1 (stereo not drawn),i
O=C(Cn1ccc2cc(S(=O)(=O)N3CCCCC3)ccc21)NCCCc1ccccc1,i
CC(C)CNC(=O)c1ccc2c(=O)n(C(C)C)c3nn(Cc4cccc(F)c4)c(=O)n3c2c1,i
COc1ccc(Nc2ccc3c(n2)CN(Cc2ccccc2C)C(=O)CO3)cc1,i
CC(C)c1cc(-c2n[nH]c(=O)n2-c2ccc3c(ccn3C)c2)c(O)cc1O,+
CCC(=O)N1CCN(c2ccc(-n3c(=O)ccc4cnc5ccc(-c6cnc7ccccc7c6)cc5c43)cc2C(F)(F)F)CC1,i
O=C1N(CC2CC2)CCCC12CCN(S(=O)(=O)N1CCOCC1)C2 (stereo not drawn),i
Cn1c(=O)n(CC(=O)NCc2ccc3c(c2)OCO3)c(=O)c2cnc(-c3ccc(Cl)cc3)nc21,i
CC1CCC2(C)C(CC(O)C(O)C23CO3)C1(C)CCC1=CC(=O)OC1O (stereo not drawn),i
NC1Nc2ccccc2C1(N)CC1NC(=O)C(Cc2ccccc2)NC(=O)C(Cc2ccccc2)NC1=O (stereo not drawn),i
O=C1COc2ccc(Nc3ccc(C(F)(F)F)cc3)nc2CN1,i
CNc1nc(Nc2ccc(C(=O)N3CCOCC3)cc2OC)ncc1Cl,i
Cc1ccsc1CCNC(=O)CCc1nnc2ccc(NCc3ccccc3)nn12,i
CCCn1c(=O)c2ccccc2n2c(SCC(=O)Nc3cc(F)ccc3F)nnc12,i
OCCc1ccc(O[C@@H]2O[C@H](CO)[C@@H](O)[C@H](O)[C@H]2O)c(O)c1,i
Cc1ccccc1C(C(=O)NC1CCCCC1)N(C(=O)Cn1ccnc1C)c1cccc(F)c1 (stereo not drawn),i
Nc1ncnc2c1ncn2[C@H]1O[C@@H](C(=O)N2CCN(CC(=O)Nc3cccc4c3CNC4=O)CC2)[C@H](O)[C@@H]1O,+
CCOC(=O)c1cc2n(n1)CC(C)(C(=O)NCCOC)N(Cc1ccccc1OC)C2=O (stereo not drawn),i
CC1CCCCN1CCNC(=O)CCc1nnc2n(Cc3ccc(F)cc3)c(=O)c3ccccc3n12 (stereo not drawn),+
COc1cc(/C=C(\C#N)C(=O)Nc2nnc(C(F)(F)F)s2)ccc1OCc1ccc(C(F)(F)F)cc1C(F)(F)F,i
Cc1ccc(C)c(Cn2nc3n(Cc4ccc(F)cc4)c(=O)c4ccccc4n3c2=O)c1,i
Cc1ccc(CNC(=O)c2cc3n(n2)CC(C)(C(=O)NCc2ccc(C)cc2)N(C)C3=O)cc1 (stereo not drawn),i
NC1(c2ccc(-c3nc4ccn5c(=O)[nH]nc5c4cc3-c3ccccc3)cc2)CCC1,+
CC1=NOC(C(=O)N2CCCn3nc(C(=O)NCCN(C)C)cc3C2)C1 (stereo not drawn),i
CN(C)CCCN1c2ccccc2Sc2ccccc21,i
Cc1nc(N2CCCC2)nc(N2CCC3(CC2)OCCCC3O)c1C (stereo not drawn),i
COc1ccc2cc(CNc3ccc(C)cc3)c(=O)n(CC(=O)Nc3cccc(C(F)(F)F)c3)c2c1,+
CC(C)(C)NC(=O)N1CCC(c2nnc3n2C(C(=O)NCC2CCCCC2)CC3)CC1 (stereo not drawn),i
O=C1CCC2(CCN1Cc1ccccc1)CCN(C(=O)c1ccccc1F)CC2,i

# Source: PubChem BioAssay
